Results published in PubChem BioAssay (Tox21).
The source made the active and inactive calls. Where a call stands in place of a potency, no number is given. Unless noted, calls come from the whole dose curve; as a rule, active = well fitted curve in the direction sought with a large enough effect in the repeat runs; inconclusive = weak or mixed curves; inactive = no such curve, though single readings can be large; an effect the other way counts as inactive or inconclusive.

How the values were obtained:
[1] = qHTS assay to identify small molecule antagonists of the thyroid receptor (TR) signaling pathway (AID 743065); note: nearly all actives have a fitted effect of over 55% in size; note: potency is the fitted concentration of half-maximal effect
Procedure, shortened: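 Antagonism measured as loss of luciferase signal in GH3 cells stably carrying a TRE-luciferase reporter, co-treated with compound and T3 (1 nM final) for 23.5 h at 37 C. Viability was read in the same well by CellTiter-Fluor.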

[2] = qHTS assay to identify small molecule antagonists of the estrogen receptor alpha (ER-alpha) signaling pathway - cell viability counter screen (AID 743074; calls by dose curve;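 note: HEK293 cells carrying ER-alpha-UAS-bla reporter stimulated with 17beta-estradiol; nearly all actives have a fitted effect of over 45% in size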; note: potency is the fitted concentration of half-maximal effect)
[3] = qHTS assay to identify small molecule antagonists of the estrogen receptor alpha (ER-alpha) signaling pathway using the BG1 cell line - cell viability counter screen (AID 743081);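 note: compound given together with 17beta-estradiol as the ER stimulus; nearly all actives have a fitted effect of over 45% in size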; note: potency is the fitted concentration of half-maximal effect
Aromatase (Homo sapiens) = Aromatase (Homo sapiens) (UniProt P11511); assay: qHTS assay to identify aromatase inhibitors (AID 743083); note: nearly all actives have a fitted effect of over 55% in size; note: potency is the fitted concentration of half-maximal effect
Chain of Aromatase (Homo sapiens) (P11511 whole entry, looked up): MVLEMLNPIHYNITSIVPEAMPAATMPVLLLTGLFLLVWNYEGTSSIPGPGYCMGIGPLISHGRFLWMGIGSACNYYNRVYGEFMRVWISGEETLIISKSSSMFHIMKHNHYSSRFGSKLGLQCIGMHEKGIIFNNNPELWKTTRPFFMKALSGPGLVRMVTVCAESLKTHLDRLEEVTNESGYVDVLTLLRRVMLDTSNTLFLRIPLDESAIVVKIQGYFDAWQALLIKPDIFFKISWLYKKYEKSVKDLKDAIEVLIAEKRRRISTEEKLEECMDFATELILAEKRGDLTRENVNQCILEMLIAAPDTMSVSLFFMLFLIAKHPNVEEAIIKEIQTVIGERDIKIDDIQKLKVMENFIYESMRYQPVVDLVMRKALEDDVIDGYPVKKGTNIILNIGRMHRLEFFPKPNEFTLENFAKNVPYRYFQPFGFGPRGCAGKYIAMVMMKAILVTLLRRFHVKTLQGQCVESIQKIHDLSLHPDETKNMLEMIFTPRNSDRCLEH

[4] = target: Estrogen receptor (Homo sapiens) (UniProt P03372); assay: qHTS assay to identify small molecule antagonists of the estrogen receptor alpha (ER-alpha) signaling pathway (AID 743069; active = well fitted curve in the direction sought with a large enough effect in the signal ratio in the repeat runs, not every such curve was filed as active; inconclusive = weak or mixed curves, or effect the other way; inactive = no such curve, though single readings can be large or run the other way; the % refers to the signal ratio; note: potency is the fitted concentration of half-maximal effect)
Chain of Estrogen receptor (Homo sapiens) (P03372 whole entry, looked up): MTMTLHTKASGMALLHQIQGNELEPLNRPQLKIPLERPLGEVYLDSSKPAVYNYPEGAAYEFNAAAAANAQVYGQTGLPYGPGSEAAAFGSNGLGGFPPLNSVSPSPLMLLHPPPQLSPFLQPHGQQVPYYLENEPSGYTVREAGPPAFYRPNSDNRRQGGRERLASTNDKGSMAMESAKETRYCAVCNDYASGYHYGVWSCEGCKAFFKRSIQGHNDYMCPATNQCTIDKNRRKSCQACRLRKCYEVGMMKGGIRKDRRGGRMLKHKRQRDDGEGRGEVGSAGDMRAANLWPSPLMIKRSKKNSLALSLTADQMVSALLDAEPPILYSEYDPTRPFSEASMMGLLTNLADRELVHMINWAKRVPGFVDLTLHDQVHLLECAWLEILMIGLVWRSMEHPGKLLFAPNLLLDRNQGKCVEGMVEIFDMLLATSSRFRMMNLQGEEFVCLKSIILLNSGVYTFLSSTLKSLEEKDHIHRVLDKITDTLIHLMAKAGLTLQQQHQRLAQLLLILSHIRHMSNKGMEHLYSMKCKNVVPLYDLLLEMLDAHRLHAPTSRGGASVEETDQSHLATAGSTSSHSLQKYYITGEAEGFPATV
Procedure, shortened: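 ER-alpha-UAS-bla GripTite HEK293 line; 2% charcoal-stripped FBS overnight; plated, 4 hr 37C/5% CO2; cpd in DMSO + 17beta-estradiol, 18 hr 37C; LiveBLAzer B/G FRET substrate 2 hr RT; fluorescence intensity.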

[5] = target: Estrogen receptor (Homo sapiens) (UniProt P03372); assay: qHTS assay to identify small molecule agonists of the estrogen receptor alpha (ER-alpha) signaling pathway (AID 743075; calls by dose curve;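 note: HEK293 GripTite cells with ER-alpha and UAS-driven beta-lactamase reporter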; note: potency is the fitted concentration of half-maximal effect)
[6] = target: Estrogen receptor (Homo sapiens) (UniProt P03372); assay: qHTS assay to identify small molecule agonists of the estrogen receptor alpha (ER-alpha) signaling pathway using the BG1 cell line (AID 743079); settings: BG1Luc4E2 cells, ERE-luciferase agonist, 22 h; activation: at 70.3 µM (top of the series); note: nearly all actives have a fitted effect of over 20% in size; note: potency is the fitted concentration of half-maximal effect
[7] = qHTS assay to identify small molecule antagonists of the estrogen receptor alpha (ER-alpha) signaling pathway using the BG1 cell line (AID 743080; calls by dose curve;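 note: BG1 cells stimulated with 17beta-estradiol alongside compound; nearly all actives have a fitted effect of over 25% in size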; note: potency is the fitted concentration of half-maximal effect)
Procedure, shortened: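 Seeding, 24 h rest, compound transfer from DMSO, 17beta-estradiol addition, 21.5 h incubation, CellTiter-Fluor (30 min, 37 C), then ONE-Glo (30 min, room temperature): this sequence was run on BG1-Luc-4E2 reporter cells.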

[8] = qHTS assay to identify aromatase inhibitors - cell viability counter screen (AID 743084);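 note: cells stimulated with testosterone during compound exposure; nearly all actives have a fitted effect of over 55% in size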
[9] = tested on: thyroid hormone receptor (rat, GH3 cells); assay: qHTS assay to identify small molecule agonists of the thyroid receptor (TR) signaling pathway (AID 743066; calls by dose curve)

For CCCCC1C(=O)N(c2ccccc2)N(c2ccc(O)cc2)C1=O (stereo unspecified), the Potency [1] was 3.2 µM (active), the Potency [2] was “inactive” and the Potency [3] was “inactive”. The Potency (Aromatase (Homo sapiens)) was “inactive”.
With COc1cc2ncnc(Nc3ccc(F)c(Cl)c3)c2cc1OCCCN1CCOCC1 the Potency [1] was 10.6 µM (active), the Potency [4] was 16.9 µM [inhibitor] (active) and the Potency [2] was “inactive”. The Potency [5] was “inactive” and the Potency (Aromatase (Homo sapiens)) was “inactive”.
For Cc1c(C(=O)NN2CCCCC2)nn(-c2ccc(Cl)cc2Cl)c1-c1ccc(Cl)cc1, the Potency [1] was 11.9 µM (active), the Potency [5] was “inactive” and the Potency [6] was “inactive”. For the same compound, the Potency [7] was “inactive”, the Potency [3] was “inactive” and the Potency (Aromatase (Homo sapiens)) was “inactive”. For the same compound, the Potency [8] was “inactive”.
For O=C(N[C@@H](c1ccccc1)[C@@H]1CCCCN1)c1cccc(C(F)(F)F)c1Cl, the Potency [1] was 27.3 µM (active), the Potency [2] was “inactive” and the Potency [5] was “inactive”. The Potency (Aromatase (Homo sapiens)) was 38.6 µM (active).
For CN(C)CCOC1=Cc2ccccc2Sc2ccc(Cl)cc21, the Potency [1] was 9.44 µM (active), the Potency [5] was “inactive” and the Potency [6] was “inactive”. For the same compound, the Potency [7] was “inactive” and the Potency [3] was “inactive”.
In the case of COc1cc2c(N3CCN(C(=O)Nc4ccc(OC(C)C)cc4)CC3)ncnc2cc1OCCCN1CCCCC1, the Potency [1] is reported as 13.3 µM (active), the Potency [2] is reported as “inactive” and the Potency [6] is reported as “inactive”. For the same compound, the Potency [7] was “inactive”, the Potency (Aromatase (Homo sapiens)) was “inactive” and the Potency [8] was “inactive”.
With CC(=O)Oc1ccc2c(c1)CC[C@@H]1[C@@H]2CC[C@]2(C)[C@@H](O)CC[C@@H]12 the Potency [1] was 26.6 µM (active), the Potency [2] was “inactive” and the Potency [3] was “inactive”. The Potency (Aromatase (Homo sapiens)) was “inactive” and the Potency [8] was “inactive”.
For CCN(Cc1cccc(S(=O)(=O)O)c1)c1ccc(C(=C2C=CC(=[N+](CC)Cc3cccc(S(=O)(=O)[O-])c3)C=C2)c2ccccc2)cc1, the outcome [9] was “inactive”, the Potency [2] was “inactive” and the Potency [5] was “inactive”. The Potency [6] was “inactive”, the Potency [7] was “inactive” and the Potency [3] was “inactive”. The Potency (Aromatase (Homo sapiens)) was “inactive” and the Potency [8] was “inactive”.
For CCNC(=O)N1CCN(CCCC(c2ccc(F)cc2)c2ccc(F)cc2)CC1, the Potency [1] was 21.1 µM (active), the Potency [2] was 16.9 µM (active) and the Potency [5] was “inactive”. For the same compound, the Potency [3] was 29.8 µM (active).
With NC(=O)N(O)[C@@H]1C=C[C@H](Oc2cccc(Oc3ccc(F)cc3)c2)C1 the Potency [1] was 68.6 µM (active), the Potency [2] was “inactive” and the Potency [5] was “inactive”. The Potency [6] was 13.7 µM (active), the Potency [7] was 77 µM (active) and the Potency [3] was “inactive”. For the same compound, the Potency [8] was “inactive”.
With CNC(=S)NC the outcome [9] was “inactive”, the Potency [4] was “inactive” and the Potency [2] was “inactive”. For the same compound, the Potency [5] was “inactive”, the Potency [6] was “inactive” and the Potency [7] was “inactive”. For the same compound, the Potency [3] was “inactive”, the Potency (Aromatase (Homo sapiens)) was “inactive” and the Potency [8] was “inactive”.
In the case of O=c1[nH]c2ccc(S(=O)CCN3CCC(Cc4ccc(F)cc4)CC3)cc2o1 (stereo unspecified), the outcome [9] is reported as “inactive”, the Potency [4] is reported as “inactive” and the Potency [2] is reported as “inactive”. For the same compound, the Potency [5] was “inactive”, the Potency [6] was 12.2 µM (active) and the Potency (Aromatase (Homo sapiens)) was “inactive”. The Potency [8] was “inactive”.
In the case of CCCCCCCCCCOS(=O)(=O)O, the outcome [9] is reported as “inactive”, the Potency [4] is reported as “inactive” and the Potency [2] is reported as “inactive”. The Potency [5] was “inactive”, the Potency [6] was “inactive” and the Potency [7] was “inactive”. For the same compound, the Potency [3] was “inactive”, the Potency (Aromatase (Homo sapiens)) was “inactive” and the Potency [8] was “inactive”.
In the case of CCOc1cc(N)c(Cl)cc1C(=O)NCC1CN(Cc2ccc(F)cc2)CCO1 (stereo unspecified), the outcome [9] is reported as “inactive”, the Potency [4] is reported as “inactive” and the Potency [2] is reported as “inactive”. The Potency [5] was “inactive”, the Potency [6] was “inactive” and the Potency [7] was “inactive”. The Potency [3] was “inactive”, the Potency (Aromatase (Homo sapiens)) was “inactive” and the Potency [8] was “inactive”.
In the case of O=C(Nc1ccccc1)Nc1ccccc1, the outcome [9] is reported as “inactive”, the Potency [4] is reported as “inactive” and the Potency [2] is reported as “inactive”. For the same compound, the Potency [5] was “inactive”, the Potency [6] was 19.4 µM (active) and the Potency [3] was “inactive”. The Potency (Aromatase (Homo sapiens)) was “inactive” and the Potency [8] was “inactive”.
For CSc1ccc(Oc2ccc(S(N)(=O)=O)cc2CN(C)C)cc1C, the Potency [1] was 27.3 µM (active), the Potency [5] was “inactive” and the Potency [3] was “inactive”. The Potency [8] was “inactive”.
In the case of CCCCN(CCCC)C(=S)SSC(=S)N(CCCC)CCCC, the Potency [1] is reported as “inactive”, the Potency [5] is reported as “inactive” and the Potency [6] is reported as “inactive”. The Potency [7] was “inactive”, the Potency [3] was “inactive” and the Potency (Aromatase (Homo sapiens)) was “inactive”. For the same compound, the Potency [8] was “inactive”.
With C=CC(=O)NCOCC(C)C the Potency [2] was “inactive”, the Potency [3] was “inactive” and the Potency (Aromatase (Homo sapiens)) was “inactive”. The Potency [8] was “inactive”.
In the case of O=C(c1ccc(O)cc1)c1ccc(Cl)cc1, the outcome [9] is reported as “inactive”, the Potency [2] is reported as “inactive” and the Potency [3] is reported as “inactive”. For the same compound, the Potency (Aromatase (Homo sapiens)) was “inactive” and the Potency [8] was “inactive”.
In the case of CC(=O)Oc1ccc(C(=C2CCCCC2)c2ccc(OC(C)=O)cc2)cc1, the Potency [2] is reported as “inactive”, the Potency [5] is reported as “inactive” and the Potency [6] is reported as “inactive”. For the same compound, the Potency [7] was “inactive”, the Potency [3] was “inactive” and the Potency (Aromatase (Homo sapiens)) was “inactive”. The Potency [8] was “inactive”.
With CN1CCCN=C1/C=C/c1cccs1 the Potency [5] was 23.9 µM [inconclusive] (active), the Potency [6] was 7.5 µM (active) and the Potency [7] was “inactive”. The Potency [3] was “inactive”, the Potency (Aromatase (Homo sapiens)) was “inactive” and the Potency [8] was “inactive”.
In the case of O=C(N/N=C/c1ccc([N+](=O)[O-])o1)c1ccc(O)cc1, the outcome [9] is reported as “inactive”, the Potency [2] is reported as “inactive” and the Potency [5] is reported as “inactive”. The Potency (Aromatase (Homo sapiens)) was 10.1 µM (active).
For O=C(CS)OCCOC(=O)CS, the outcome [9] was “inactive”, the Potency [2] was “inactive” and the Potency [3] was “inactive”. For the same compound, the Potency (Aromatase (Homo sapiens)) was “inactive” and the Potency [8] was “inactive”.
In the case of CC[C@H](NC(=O)c1cc(F)ccc1NS(=O)(=O)c1cccc2cccnc12)c1ccccc1, the outcome [9] is reported as “inactive”, the Potency [2] is reported as “inactive” and the Potency [5] is reported as “inactive”. The Potency [6] was “inactive”, the Potency [3] was “inactive” and the Potency (Aromatase (Homo sapiens)) was “inactive”. The Potency [8] was “inactive”.
With C[C@]12CCC(=O)C=C1C=C[C@@H]1[C@@H]2CC[C@@]2(C)[C@H]1CC[C@@]21CCC(=O)O1 the outcome [9] was “inactive”, the Potency [2] was “inactive” and the Potency [5] was “inactive”. The Potency [3] was “inactive” and the Potency [8] was “inactive”.
